About 13,000 (27%) of roughly 48,000 compounds showed an effect of 50% or more. Some of the results follow.
Test system: Wolbachia pipientis
Assay: Anti-Wolbachia Cell-Based Screen
Format: functional
Design: scale not given: in the data most compounds retested in dose-response had high values
Settings: 5 µM

Point of comparison: COc1c(Br)cccc1CCNC(=O)c1ccon1, “Percent Effect” value -9.617%. Against it:
- Cc1cc(CN(C)Cc2cc3c(cc2OC(F)F)OCO3)on1 — higher, -6.74%
- CC(C)c1nnc(CN2CCCC2C(=O)OCc2ccccc2)o1 (stereo not given) — higher, 4.736%
- COCC1CCN(CCCc2cn[nH]c2)CC1 — higher, 0.277%
- Cc1cc(C)n(-c2ccc(N3CCC4(CC3)OCCO4)nc2)n1 — higher, 6.34%
- COCCN(C)C(=O)c1nc2c(s1)CCCN2C — higher, 4.068%
- CCNC(=O)c1nc2c(s1)CCCN2S(C)(=O)=O — lower, -29.83%
- CC(=O)N1CCCc2sc(C(=O)NC3CC3)nc21 — higher, 2.286%
- COCCN(C)C(=O)c1nc2c(s1)CCCN2S(C)(=O)=O — lower, -10.12%
- CCN(C(=O)c1nc2c(s1)CCCN2S(C)(=O)=O)C(C)C — higher, 111.8%
- CCN(C(=O)c1nc2c(s1)CCCN2Cc1ccccc1)C(C)C — higher, -4.382%
- CC(=O)N1CCCc2sc(C(=O)Nc3ccc(C)nc3)nc21 — higher, -6.006%
- CCN(C(=O)c1nc2c(s1)CCCN2C(C)=O)C(C)C — higher, 127.1%
- CCN(C(=O)c1nc2c(s1)CCCN2C)C(C)C — higher, 108.3%
- CCn1cc(CN2CCC(c3ccncc3)CC2)cc1C#N — higher, 18.43%
- Cc1ccc2c(c1)c(CNC(=O)C1CC(=O)N(CCN(C)C)C1)nn2C (stereo not given) — higher, 14.04%
- CC(C)OCCN(C)CC(c1cccs1)N1CCOCC1 (stereo not given) — higher, -0.1545%
- Cc1sc2nc(SC(C)c3nc(C(C)C)no3)nc(N)c2c1C (stereo not given) — higher, 10.39%
- Cc1nc(C)n(CC2CCCN(CCc3ccncc3)C2)n1 (stereo not given) — higher, -0.4528%
- Cc1nc(C)n(CC2CCCN(CCc3ccccc3)C2)n1 (stereo not given) — higher, 91.53%
- COc1ccc(CCN2CCCC(Cn3nc(C)nc3C)C2)cc1 (stereo not given) — higher, 9.645%
- Cc1nc(C)n(CC2CCCN(CCCc3ccccc3)C2)n1 (stereo not given) — higher, 82.12%
- CNC(=O)NCC1CCC2(CCN(C(=O)c3ccccn3)CC2)CO1.O=C(O)C(F)(F)F (stereo not given) — higher, 105.2%
- O=C(O)C(F)(F)F.O=C(c1cocn1)N1CCC2(CC1)COC(COCc1ccccn1)C2 (stereo not given) — lower, -10.48%
- CCOCC1CC2(CCN(C(=O)c3ccccn3)CC2)CO1.O=C(O)C(F)(F)F (stereo not given) — lower, -17.18%
- CN(C)CC(=O)N1CCC2(CC1)COC(COc1ccccn1)C2.O=C(O)C(F)(F)F.O=C(O)C(F)(F)F (stereo not given) — higher, 11.11%
- NCC1CCC2(CCN(C(=O)c3ccccn3)CC2)CO1.O=C(O)C(F)(F)F.O=C(O)C(F)(F)F (stereo not given) — higher, 112.6%
- Cc1ccc(C(=O)N2CCC3(CC2)COC(COc2ccccn2)C3)o1.O=C(O)C(F)(F)F (stereo not given) — higher, 2.842%
- O=C(NCCNCC1CNc2ccnn2C1)c1ccc(F)cc1 (stereo not given) — lower, -19.45%
- COc1ccc(CNC[C@H]2Cn3ccnc3CO2)cn1 — higher, -7.877%
- COc1ccc(CNCC2CNc3ccnn3C2)cn1 (stereo not given) — higher, 96.76%
- c1ccc(Cn2cncn2)c(CNCC2CNc3ccnn3C2)c1 (stereo not given) — higher, 4.151%
- c1cc2n(n1)CC(CNCc1ccc(OCC3CC3)nc1)CN2 (stereo not given) — higher, 1.128%
- Cc1cc2n(n1)CC(CNCc1ccc(OCC3CC3)nc1)CN2 (stereo not given) — higher, 93.19%
- c1ccc(-n2ccnc2)c(CNCC2CNc3ccnn3C2)c1 (stereo not given) — higher, -6.615%
- Cc1cc2n(n1)CC(CNCc1ccc(-n3cccn3)nc1)CN2 (stereo not given) — higher, -3.824%
- Fc1ccc(Oc2ccc(CNCC3CNc4ccnn4C3)cn2)cc1 (stereo not given) — higher, 99.62%
- c1ccc(Oc2ccc(CNCC3CNc4ccnn4C3)cn2)cc1 (stereo not given) — higher, 117.1%
- Cc1cc2n(n1)CC(CNCc1cnn(C)c1)CN2 (stereo not given) — higher, -3.792%
- Fc1cccc(Oc2ccc(CNCC3CNc4ccnn4C3)cn2)c1 (stereo not given) — higher, 5.815%
- Cc1n[nH]c(C)c1C1CCCN1C(=O)c1coc(Br)c1 (stereo not given) — higher, 4.835%
- CCN(Cc1cccc2c1OCCO2)C(=O)NC(C)(C)C — higher, -7.864%
- COc1cc(CN(C)C(=O)NCc2cccc3c2OCO3)ccc1SC — lower, -31.12%
- O=C(Cc1ccccc1Br)NCC(=O)Nc1cn[nH]c1 — lower, -11.75%
- O=C(Nc1ccccn1)N(CCO)Cc1ccsc1 — higher, -7.906%
- O=C(Nc1cn[nH]c1)N(CCO)C1CCc2ccccc21 (stereo not given) — higher, 3.342%
- CCN(C(=O)c1cccc2c1OCO2)c1ccccc1 — higher, -1.465%
- Cc1cc(CN(C)C(=O)NCc2ccccn2)no1 — higher, 9.808%
- CCN(Cc1ccc2c(c1)OCO2)C(=O)NCc1nc(C)cs1 — higher, -7.212%
- CCN(Cc1cccc2c1OCO2)C(=O)Nc1ccccn1 — higher, 122.5%
- CCN(Cc1cccc2c1OCO2)C(=O)NCCOC — higher, 78.96%
- CCN(Cc1cccc2c1OCO2)C(=O)NCc1ccccn1 — higher, 102.4%
- CCN(Cc1cccc2c1OCO2)C(=O)Nc1cn[nH]c1 — higher, 109.5%
- Nc1nc(CCC(=O)N2CCOC(CC3CCCCC3)C2)cs1 (stereo not given) — higher, -4.495%
- CC1(C)CCC(C(=O)O)c2ccccc21 (stereo not given) — higher, 1.78%
- CN(Cc1ccc(Br)o1)C(=O)Nc1cccnc1 — higher, 14.31%
- O=C(C1CCSCC1)N1CCC2(CC1)COC(COCC1CC1)C2 (stereo not given) — higher, 0.4038%
- Cc1cccc(CN2CCC3(CC2)COC(COCC2CC2)C3)n1 (stereo not given) — higher, 102.1%
- Cc1cc(CN2CCC3(CC2)COC(COCC2CC2)C3)no1.O=C(O)C(F)(F)F (stereo not given) — higher, 95.48%
- O=C(O)C(F)(F)F.O=C(O)C(F)(F)F.c1cncc(OCC2CC3(CCN(CC4CC4)CC3)CO2)c1 (stereo not given) — higher, -1.816%
- CC(=O)N1CCC2(CC1)COC(COCc1ccccn1)C2.O=C(O)C(F)(F)F (stereo not given) — higher, -3.959%
- Cc1csc(CN2CCC3(CC2)COC(COCC2CC2)C3)n1.O=C(O)C(F)(F)F (stereo not given) — higher, 87.23%
- CCOCC1CC2(CCN(Cc3ccccn3)CC2)CO1 (stereo not given) — higher, -6.984%
- Cc1ncc(CNc2ccc(C(=O)NCc3ccco3)cc2C)s1 — lower, -10.56%
- CCS(=O)(=O)CCNC(=O)c1ccc(-c2ccc(C)cc2)cc1F — lower, -13.74%
- CN(C)[C@@H]1CO[C@H](CNC(=O)c2cccs2)[C@H]1O — higher, 5.998%
- COCC(=O)NCCSCCOc1cccc(Br)c1 — higher, 5.807%
- Cc1cc(C)nc(N2Cc3cnn(Cc4ccc(F)cc4)c3C2)n1 — higher, 10.67%
- CNc1cc(C)nc(N2Cc3cnn(Cc4ccc(F)cc4)c3C2)n1 — higher, 67.48%
- Cc1ccnc(N2Cc3cnn(Cc4ccc(F)cc4)c3C2)n1 — lower, -9.844%
- CCN(CC)c1ncnc2c(C)nn(CC)c12 — higher, 92.35%
- CCn1nc(C)c2ncnc(N(C)C)c21 — higher, 100.5%
- CCn1nc(C)c2nc(C(C)C)nc(N3CCCCC3)c21 — lower, -10.35%
- CCN(Cc1ccccc1)c1ncnc2c(C)nn(CC)c12 — higher, 90.55%
- COCCN(Cc1ccccc1)c1cc(C)ncn1 — lower, -9.961%
- CCn1nc(C)c2ncnc(NCC(=O)N3CCOCC3)c21 — higher, 4.727%
- CCCc1nc(N2CCN(CC)CC2)c2c(n1)c(C)nn2CC — lower, -11.71%
- Cc1nn(C)c2c(NCCCn3cccn3)ncnc12 — higher, 1.711%
- CN1CCC(N(C)C[C@H]2CC[C@@H](Cc3cccc(CO)c3)O2)CC1 — lower, -29.03%
- O=C(NCC1CC1)C1CN(C(=O)c2cccc(Cl)c2)CC12CCOCC2 (stereo not given) — higher, -0.2514%
- Cn1c(C(=O)N2CCC(C(=O)N3CCCC3)CC2)c(Cl)c2ccccc21 — higher, 1.615%
- Cn1c(C(=O)N2CCC(C(N)=O)C2)c(Cl)c2ccccc21 (stereo not given) — higher, 50.27%
- Cn1c(C(=O)N2CCC(CC(N)=O)CC2)c(Cl)c2ccccc21 — lower, -9.644%
- Cc1ccc(OC2(C(=O)O)CCN(C(=O)c3nc(C)oc3C)CC2)cn1 — higher, -0.6346%
- CCC(NS(=O)(=O)c1ccc(C(=O)NC2CC2)cc1)c1ccnn1C (stereo not given) — higher, -9.031%
- CCCNS(=O)(=O)c1ccc(C(=O)NC(CC)c2cnn(C)c2)cc1 (stereo not given) — higher, -2.749%
- CCC(NS(=O)(=O)c1ccc(C(=O)NC2CC2)cc1)c1cnn(C)c1 (stereo not given) — higher, 100.7%
- Cc1nc2cc(=O)[nH]n2c(C)c1CNC(=O)C(C)Cc1ccccc1 (stereo not given) — higher, -3.98%
- COc1cccc2c1N(CC(=O)Nc1ccc(Cl)cn1)CCC2 — higher, 8.099%
- Cc1ccc2nc(C3CCN(CC(C)C)CC3)nc(O)c2c1 — higher, 129.6%
- COC(=O)c1cccc2nc([C@H]3CCN(CC(C)C)C3)oc12 — higher, -3.142%
- Cc1ccc2ncn(CC(O)CN3CCC(C)CC3)c(=O)c2c1 (stereo not given) — higher, 8.084%
- Cc1ccc2nc(CN3CCC(O)(CN4CCCC4)CC3)cc(O)c2c1 — higher, 3.677%
- CC(C)CN1CCC(NC(=O)c2ccc(F)cc2I)CC1 — higher, 2.48%
- Cc1ccc2nc(CNCCCN3CCCC3)cc(O)c2c1 — higher, -3.941%
- Cc1ccc2nc(C3CCCN(CC(C)C)C3)nc(O)c2c1 (stereo not given) — higher, 109.3%
- Oc1cc(CNCCCN2CCCC2)nc2ccc(F)cc12 — higher, 15.84%
- CCN1CCCC(c2nc(O)c3cc(C)ccc3n2)C1 (stereo not given) — higher, 115.3%
- Cc1ccc2nc(CN3CCCC3c3cccnc3)cc(O)c2c1 (stereo not given) — higher, 7.141%
- CC(C)CN1CCCC(c2nc(O)c3cc(F)ccc3n2)C1 (stereo not given) — higher, 102.2%
- O=C(c1ccco1)N(CC(F)(F)F)C1CCCOC1 (stereo not given) — lower, -12.11%
- COCc1csc(NC(=O)NCc2ccc(C)s2)n1 — higher, 0.0103%
- c1cc(-c2noc(-c3cc(C4CC4)[nH]n3)n2)cc(N2CCCCC2)n1 — lower, -19.77%
- Cc1cnn(CCC(=O)N2C[C@H]3CC[C@@H]2CN(CC(=O)N(C)C)C3)c1 — higher, -5.732%
- COCCN(Cc1ccc(C)o1)C(=O)Nc1nnc2ccccn12 — lower, -21.85%
